Measurements taken from PubChem BioAssay AID1159580 (chemical genetic matrix, 2015).
Values joined by “and” are separate entries in the source; they are usually repeats but may differ in a detail not shown here. Equal entries are not always repeated. Out of some 5,500 compounds screened, about 2,000 (36%) were called active. Roughly 18% stayed inconclusive and do not appear here. Rule as the data show it: active = normalized growth mostly below about 0.91 (no sharp cut-off); inconclusive = no clear call, values can overlap the other calls; inactive = mostly above about 0.92. The list shows a part of the results.

Experiment: chemical genetic growth profiling, strain panel (AID 1159580);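 also: tested at 20 µM; growth read once vehicle control cultures reached saturation at 30 °C; 1 = growth at the plate median or of vehicle wells; lower values mean less growth of the strain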
Settings: S. cerevisiae deletion strains, growth OD

Measured: normalized growth

ClC1=C(Cl)C2(Cl)C3C4C=CC(C4)C3C1(Cl)C2(Cl)Cl (configuration not stated)
inactive: locus YAL013W, strain DEP1, stronger effect = lower value 0.989 | locus YAL021C, strain ccr4, stronger effect = lower value 0.987 | locus YAL026C, strain drs2, stronger effect = lower value 0.993 | locus YAL030W, strain snc1, stronger effect = lower value 1 | locus YBL061C, strain skt5, stronger effect = lower value 1.01 | locus YBR009C, strain hhf1, stronger effect = lower value 0.992 | locus YBR021W, strain FUR4, stronger effect = lower value 1 | locus YBR023C, strain chs3, stronger effect = lower value 0.997 | locus YBR171W, strain sec66, stronger effect = lower value 0.988 | locus YBR229C, strain ROT2, stronger effect = lower value 0.997 | locus YBR231C, strain swc5, stronger effect = lower value 1 | locus YBR279W, strain paf1, stronger effect = lower value 1.01 | locus YCL011C, strain gbp2, stronger effect = lower value 0.999 | locus YCL016C, strain dcc1, stronger effect = lower value 0.999 | locus YCL029C, strain bik1, stronger effect = lower value 0.972 | locus YCL061C, strain MRC1, stronger effect = lower value 0.993 | locus YCL069W, strain vba3, stronger effect = lower value 0.997 | locus YCR088W, strain abp1, stronger effect = lower value 0.991 | locus YDL005C, strain med2, stronger effect = lower value 0.999 | locus YDL035C, strain GPR1, stronger effect = lower value 0.949 | locus YDL040C, strain nat1, stronger effect = lower value 0.998 | locus YDL074C, strain BRE1, stronger effect = lower value 0.969 | locus YDL101C, strain DUN1, stronger effect = lower value 0.993 | locus YDL134C, strain PPH21, stronger effect = lower value 0.992 | locus YDL185W, strain tfp1, stronger effect = lower value 1 | locus YDL192W, strain arf1, stronger effect = lower value 0.997 | locus YDR001C, strain nth1, stronger effect = lower value 0.996 | locus YDR069C, strain doa4, stronger effect = lower value 0.99 | locus YDR101C, strain arx1, stronger effect = lower value 1 | locus YDR137W, strain rgp1, stronger effect = lower value 0.956 | locus YDR150W, strain NUM1, stronger effect = lower value 1 | locus YDR159W, strain sac3, stronger effect = lower value 0.901 | locus YDR162C, strain NBP2, stronger effect = lower value 1 | locus YDR195W, strain ref2 0.955 | locus YDR297W, strain sur2, stronger effect = lower value 1 | locus YDR318W, strain mcm21, stronger effect = lower value 0.981 | locus YDR334W, strain swr1, stronger effect = lower value 0.993 | locus YDR335W, strain msn5, stronger effect = lower value 1 | locus YDR388W, stronger effect = lower value 0.985 | locus YDR392W, strain spt3, stronger effect = lower value 1 | locus YDR502C, strain sam2, stronger effect = lower value 0.994 | locus YEL003W, strain gim4, stronger effect = lower value 1 | locus YEL037C, strain rad23, stronger effect = lower value 1 | locus YEL061C, strain CIN8 (second series), stronger effect = lower value 1 | locus YEL061C, strain CIN8, stronger effect = lower value 1 | locus YER015W, strain faa2, stronger effect = lower value 1 | locus YER016W, strain bim1, stronger effect = lower value 0.994 | locus YER110C, stronger effect = lower value 0.99 | locus YER111C, strain swi4, stronger effect = lower value 1 | locus YER155C, strain BEM2 (second series), stronger effect = lower value 0.998 | locus YER155C, strain BEM2, stronger effect = lower value 0.978 | locus YER167W, strain BCK2, stronger effect = lower value 0.977 | locus YFR010W, strain ubp6, stronger effect = lower value 0.988 | locus YGL078C, strain dbp3, stronger effect = lower value 1 | locus YGL086W, strain mad1, stronger effect = lower value 0.967 | locus YGL167C, strain pmr1, stronger effect = lower value 0.983 | locus YGL173C, strain kem1, stronger effect = lower value 0.992 | locus YGL227W, strain vid30, stronger effect = lower value 0.996 | locus YGL240W, strain doc1, stronger effect = lower value 0.981 | locus YGL248W, strain PDE1, stronger effect = lower value 0.997 | locus YGL253W, strain hxk2, stronger effect = lower value 0.983 | locus YGR078C, strain PAC10, stronger effect = lower value 1.01 | locus YGR135W, strain pre9, stronger effect = lower value 0.982 | locus YGR229C, strain SMI1, stronger effect = lower value 0.952 | locus YGR252W, strain gcn5, stronger effect = lower value 0.961 | locus YHR013C, strain ard1, stronger effect = lower value 1.08 | locus YHR027C, strain rpn1, stronger effect = lower value 0.988 | locus YHR030C, strain SLT2, stronger effect = lower value 1 and 0.976 | locus YHR079C, strain IRE1 (second series), stronger effect = lower value 0.983 | locus YHR079C, strain IRE1, stronger effect = lower value 0.979 | locus YHR094C, strain hxt1, stronger effect = lower value 1 | locus YHR129C, strain ARP1, stronger effect = lower value 1 | locus YHR142W, strain chs7, stronger effect = lower value 1.01 | locus YHR200W, strain rpn10, stronger effect = lower value 0.99 | locus YIL066C, strain RNR3, stronger effect = lower value 0.941 | locus YIL073C, strain SPO22, stronger effect = lower value 0.874 | locus YIL125W, strain kgd1, stronger effect = lower value 1 | locus YIR030C, strain dcg1, stronger effect = lower value 0.991 | locus YJL092W, strain hpr5, stronger effect = lower value 0.992 | locus YJL095W, strain BCK1 (second series), stronger effect = lower value 0.994 | locus YJL095W, strain BCK1, stronger effect = lower value 1.01 and 1.03 | locus YJL115W, strain asf1, stronger effect = lower value 0.989 | locus YJL134W, strain LCB3, stronger effect = lower value 0.999 | locus YJL154C, strain vps35, stronger effect = lower value 0.992 | locus YJL164C, strain tpk1, stronger effect = lower value 0.981 | locus YJL166W, strain qcr8, stronger effect = lower value 0.99 | locus YJL168C, strain set2, stronger effect = lower value 0.991 | locus YJL187C, strain SWE1 (second series), stronger effect = lower value 1 | locus YJL187C, strain SWE1, stronger effect = lower value 1.01 | locus YJR043C, strain POL32, stronger effect = lower value 0.981 | locus YJR066W, strain TOR1, stronger effect = lower value 0.975
active: locus YJL129C, strain trk1, stronger effect = lower value 0.85
